Measured values: PubChem BioAssay
Values joined by “and” are separate entries in the source; they are usually repeats but may differ in a detail not shown here. Identical values can stand only once. Some compounds were tested as several samples or in several runs, with calls that do not always agree. Active and inactive are the calls of the source.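 The calls were made as follows, unless noted: active = compounds whose cell count with miR-34 switched on is under 0.7 times the count with it off; inactive = the rest.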

Legend:
[1] = P. berghei load reduction in hepatocytes – cell-based, HepG2, luciferase luminescence, HepG2 viability, primary screen (AID 624349; in the data active = parasite load remaining mostly below about 12%, no sharp cut-off; inactive = mostly above about 10%;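 also: 100% = mean of DMSO negative control wells on the same plate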); conditions: P. berghei liver stage in HepG2, luciferase luminescence, concentration not given here; parasite load remaining: stronger effect = lower value; viability: measured here: HepG2 viability without parasites
[2] = Wnt pathway potentiators raising nuclear beta-catenin – imaging, WNT3A-conditioned medium, mouse C2C12, NPC library, primary screen (AID 1117326; in the data active = nuclear beta-catenin stimulation mostly above about 4.2%, no sharp cut-off; inactive = mostly below about 10%); conditions: stronger effect = higher value
[3] = stimulators of insulin release from INS-1E, primary screen, cell-based, 5 mM glucose, NPC library (AID 1117329;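 active = compound raises insulin release from rat beta cells at 5 mM glucose, no numeric limit stated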); conditions: rat INS-1E insulin secretion, at 10 µM, stronger effect = higher value
[4] = growth inhibition of GSK3B-pretreated HCT116 cells – cell-based, CellTiter-Glo, 0.2 to 20 µM (AID 1117336;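 active = compounds lowering colon cancer cell viability after pretreatment blocking the GSK3B kinase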); conditions: HCT116 viability after GSK3B inhibitor, at 20 µM, stronger effect = higher value
[5] = inhibition of endothelial tube formation, primary screen, imaging, VEGF stimulated, CD31 staining, tube area, NPC library (AID 1117340;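 active = compound that reduces growth-factor-driven endothelial tube area in a mixed cell culture, no cutoff stated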); conditions: VEGF-stimulated ADSC/ECFC co-culture, at 10 µM, stronger effect = higher value
[6] = GLP1 release stimulators, primary, NCI-H716, NPC library (AID 1117341;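 active = compound raises GLP1 secretion from the human gut endocrine cells, with no numeric limit stated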); conditions: NCI-H716 cells, at 10 µM, stronger effect = higher value
[7] = HCT116 colon cancer cell growth inhibition, primary screen, CellTiter-Glo luminescence, NPC library (AID 1117342;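 active = compounds that lower survival of HCT116 colon cancer cells in the luminescence readout, no numeric limit stated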); conditions: at 20 µM (top of the series)
[8] = reduced SW480 viability measured with CellTiter-Glo, NPC library, primary (AID 1117343;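 active = compounds that lower viability of the colon cancer cells in the luminescence readout, with no numeric limit stated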); conditions: CellTiter-Glo luminescence; at 20 µM (top of the series)
[9] = NPC library primary testing for decreased DLD-1 cell viability via CellTiter-Glo (AID 1117346;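 active = compounds that lower survival of DLD-1 colon cancer cells in the luminescence readout, no cutoff given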); conditions: DLD-1 viability, CellTiter-Glo luminescence; at 20 µM (top of the series)
[10] = biological target: 6-phosphogluconate dehydrogenase, decarboxylating (Homo sapiens) (UniProt P52209); assay: inhibition of human phosphogluconate dehydrogenase – biochemical, recombinant enzyme, NADPH absorbance, primary screen (AID 1159550;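 active = at least 20% inhibition of 6-phosphogluconate dehydrogenase activity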); conditions: recombinant 6PGD, NADPH absorbance 341 nm; at 10 µM; stronger effect = higher value
[11] = EMT-state selective cytotoxicity in co-culture – imaging, PC-3E GFP, TEM4-18 mCherry, primary screen (AID 1345086;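 active = compounds killing one labelled cell type while sparing the other, by normalised counts and ratio limits, not self-fluorescent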;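 as to all read-outs here: cells exposed to compound for 72 h before imaging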;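 as to red/green cell ratio (normalised): normalised mesenchymal count divided by normalised epithelial count so high means epithelial killing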); conditions: PC-3E GFP / TEM4-18 mCherry co-culture, imaging cell counts, at 1 µM; for red/green cell ratio (normalised): actives lie on both sides
[12] = viability loss with induced miR-34 in A549 – imaging, A549 dox-inducible miR-34, nuclei and caspase counts, primary screen (AID 1347080); conditions: A549 miR-34 inducible, Hoechst nuclei count, 48 h
[13] = MELAS cybrid and Rieske KO viability enhancers – cell-based, MELAS cybrids, Rieske KO mouse fibroblasts, CellTiter-Glo, primary screen (AID 1508586;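 active = mean z-score across replicates of 1.96 or higher in either the MELAS or the Rieske mutant cell line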;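 also: z relative to plate mean and SD of compound and empty wells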); conditions: low glucose
[14] = biological target: NAD(+) hydrolase SARM1 (Homo sapiens) (UniProt Q6SZW1); assay: blocking NAD cleavage by SARM1 SAM-TIR – cell lysate, NAD-Glo luminescence (AID 1508614;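 active = compound whose remaining NAD level is above about 45 nM, limit read from the data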;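 also: higher remaining NAD means stronger inhibition of SARM1 NADase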); conditions: SAM-TIR HEK293T lysate NADase, at 1 µM, stronger effect = higher value
[15] = biological target: Mitogen-activated protein kinase 7 (Homo sapiens) (UniProt Q13164); assay: Gal4-ERK5 driven luciferase induction – cell-based, HTS, primary screen (AID 1508626;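 active = luciferase signal above three times the same-plate solvent-only control wells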;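 also: luciferase driven by Gal4-ERK5 fusion binding five Gal4 sites before minimal TATA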); conditions: HeLa Gal4-ERK5 transactivation, 18 h, at 5 µM, stronger effect = higher value
[16] = yeast 75Q aggregation reduction – 75Q-TubU reporter (AID 1593); conditions: Yeast 75Q polyglutamine aggregation reporter
[17] = blockers of cytochrome c efflux from mitochondria – biochemical, purified mitochondria (AID 1603); conditions: stronger effect = lower value;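 also: mouse liver mitochondria challenged with calcium chloride; signal normalized to the plate average as 100%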
[18] = polyglutamine aggregate formation blockers (AID 1604); conditions: polyglutamine-induced protein aggregation inhibition assay; stronger effect = higher value; tested at 2.5 µM
[19] = tested on: Aerobactin synthetase IucA (Klebsiella pneumoniae hvKP1); assay: IucA enzyme inhibition, primary screen, biochemical, Spectrum library (AID 1346200; call rule not given here;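 also: 100% = wells without compound and 0% = wells lacking enzyme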); conditions: malachite green pyrophosphate, A620, at 8 µM, stronger effect = lower value
[20] = galactose survival enhancers in mitochondrial complex I cybrids – cell-based, galactose medium, ATP luminescence, primary screen (AID 1645843;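 active = z-score of at least 1.8 in each of two replicates, scored against plate mean and spread of sample wells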;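 also: positive z means more ATP and so rescue of galactose-driven cybrid death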); conditions: complex I mutant cybrid cells, 72 h, stronger effect = higher value
[21] = measured here: epithelial PC-3E GFP cell survival
[22] = measured here: mesenchymal TEM4-18 mCherry cell survival
[23] = measured here: relative caspase fold change +Dox/-Dox
[24] = measured here: total cells with miR-34 induction, stronger effect = lower value
[25] = measured here: total cells without miR-34 induction
[26] = MELAS cybrid survival, CellTiter-Glo 48 h, stronger effect = higher value
[27] = Rieske KO mouse fibroblast survival, CellTiter-Glo 72 h

Chain of Mitogen-activated protein kinase 7 (Homo sapiens) (Q13164 whole entry, looked up, the tested form may be a part): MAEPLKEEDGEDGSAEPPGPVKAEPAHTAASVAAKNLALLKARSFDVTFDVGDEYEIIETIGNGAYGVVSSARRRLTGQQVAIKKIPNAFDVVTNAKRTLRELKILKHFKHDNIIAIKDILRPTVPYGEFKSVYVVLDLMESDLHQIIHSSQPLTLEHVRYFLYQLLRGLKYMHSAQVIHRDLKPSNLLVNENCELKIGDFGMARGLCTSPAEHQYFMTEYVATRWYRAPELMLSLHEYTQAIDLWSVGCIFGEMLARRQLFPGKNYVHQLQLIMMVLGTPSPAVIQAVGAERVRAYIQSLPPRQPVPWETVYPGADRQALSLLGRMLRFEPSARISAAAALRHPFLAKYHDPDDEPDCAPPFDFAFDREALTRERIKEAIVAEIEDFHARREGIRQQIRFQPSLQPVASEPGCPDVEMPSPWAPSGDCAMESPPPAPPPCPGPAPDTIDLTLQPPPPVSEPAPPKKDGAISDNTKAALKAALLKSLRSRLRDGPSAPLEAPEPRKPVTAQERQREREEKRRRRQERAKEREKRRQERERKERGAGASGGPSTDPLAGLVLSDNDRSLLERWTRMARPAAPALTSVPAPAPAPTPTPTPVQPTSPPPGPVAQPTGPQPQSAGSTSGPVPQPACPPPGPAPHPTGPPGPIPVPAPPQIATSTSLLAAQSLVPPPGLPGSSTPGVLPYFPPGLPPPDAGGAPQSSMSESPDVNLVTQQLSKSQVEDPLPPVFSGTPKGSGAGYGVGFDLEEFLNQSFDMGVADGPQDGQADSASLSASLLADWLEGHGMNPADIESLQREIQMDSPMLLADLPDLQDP
Chain of NAD(+) hydrolase SARM1 (Homo sapiens) (Q6SZW1 whole entry, looked up, the tested form may be a part): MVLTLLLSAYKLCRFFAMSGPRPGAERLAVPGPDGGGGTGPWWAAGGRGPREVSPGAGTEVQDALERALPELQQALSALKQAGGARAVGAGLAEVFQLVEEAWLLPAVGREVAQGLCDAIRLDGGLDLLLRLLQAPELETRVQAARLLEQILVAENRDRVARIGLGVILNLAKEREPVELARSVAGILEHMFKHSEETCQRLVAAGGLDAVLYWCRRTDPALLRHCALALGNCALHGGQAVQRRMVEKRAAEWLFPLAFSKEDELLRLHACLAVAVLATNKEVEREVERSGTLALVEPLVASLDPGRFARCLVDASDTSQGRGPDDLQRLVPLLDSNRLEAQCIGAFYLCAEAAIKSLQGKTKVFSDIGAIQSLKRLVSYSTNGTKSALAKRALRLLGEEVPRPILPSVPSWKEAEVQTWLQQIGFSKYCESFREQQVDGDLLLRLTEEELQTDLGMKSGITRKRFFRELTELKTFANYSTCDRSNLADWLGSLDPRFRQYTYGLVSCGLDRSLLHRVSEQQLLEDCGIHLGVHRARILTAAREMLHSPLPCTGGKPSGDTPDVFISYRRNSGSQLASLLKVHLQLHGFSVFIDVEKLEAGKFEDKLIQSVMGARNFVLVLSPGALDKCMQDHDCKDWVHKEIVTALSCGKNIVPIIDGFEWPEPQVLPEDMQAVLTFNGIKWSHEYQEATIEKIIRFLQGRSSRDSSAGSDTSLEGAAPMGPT
Chain of 6-phosphogluconate dehydrogenase, decarboxylating (Homo sapiens) (P52209 whole entry, looked up): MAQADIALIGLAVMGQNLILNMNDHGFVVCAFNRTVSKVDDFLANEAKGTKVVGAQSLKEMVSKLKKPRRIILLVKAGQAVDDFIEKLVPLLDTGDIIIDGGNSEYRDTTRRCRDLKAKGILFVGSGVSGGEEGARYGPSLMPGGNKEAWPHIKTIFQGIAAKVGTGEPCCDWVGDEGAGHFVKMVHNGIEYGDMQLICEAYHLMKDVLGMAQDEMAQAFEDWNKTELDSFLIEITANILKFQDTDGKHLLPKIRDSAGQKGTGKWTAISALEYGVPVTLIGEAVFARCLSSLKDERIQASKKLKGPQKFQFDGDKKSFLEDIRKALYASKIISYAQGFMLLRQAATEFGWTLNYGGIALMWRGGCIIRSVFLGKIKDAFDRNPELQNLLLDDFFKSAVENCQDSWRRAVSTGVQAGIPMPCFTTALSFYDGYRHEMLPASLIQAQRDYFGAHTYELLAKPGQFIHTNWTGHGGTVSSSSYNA

CC(=O)NC1CCSC1=O (stereo unspecified)
parasite load remaining [1]: 132% (inactive) | viability [1]: 109% | nuclear beta-catenin stimulation ([2]; at 10 µM): 2.9% (inactive) | nuclear beta-catenin stimulation ([2]; stimulation, at 2 µM): 3% | insulin secretion stimulation [3]: 0.7% (inactive) | viability decrease [4]: -1% (inactive) | tube area decrease [5]: 8% (inactive) | GLP1 secretion stimulation [6]: -0.5% (inactive) | inhibition of viability [7]: -4.73% (inactive) | viability decrease (inhibition) [8]: 12.1% (inactive) | viability decrease (inhibition) [9]: -3.7% (inactive) | inhibition [10]: 18.8% (inactive) | red/green cell ratio (normalised) [11]: 0.96 (inactive) | normalised cell number [11, 21]: 1.05 | normalised cell number [11, 22]: 1.02 | fold change ([12]; stronger effect = lower value): 0.927 (inactive) | fold change [12, 23]: 0.928 | cell count [12, 24]: 7880 | cell count [12, 25]: 8510 | z-score [13, 26]: -0.207 (inactive) | z-score [13, 27]: -0.982 | remaining NAD [14]: 10 nM (inactive) | luciferase signal [15]: 52 AU (inactive)

CCOP(=S)(OCC)Oc1ccc2c(C)c(Cl)c(=O)oc2c1
nuclear beta-catenin stimulation ([2]; at 10 µM): 8.6% (inactive) | nuclear beta-catenin stimulation ([2]; stimulation, at 2 µM): 1.6% | insulin secretion stimulation [3]: -1.3% (inactive) | viability decrease [4]: -12.5% (inactive) | tube area decrease [5]: 41% (active) | GLP1 secretion stimulation [6]: 2.3% (inactive) | inhibition of viability [7]: -16% (inactive) | viability decrease (inhibition) [8]: -55% (inactive) | viability decrease (inhibition) [9]: -8.8% (inactive) | inhibition [10]: 6.24% (inactive) | red/green cell ratio (normalised) [11]: 1.09 (inactive) | normalised cell number [11, 21]: 0.91 | normalised cell number [11, 22]: 0.99 | fold change ([12]; stronger effect = lower value): 0.908 (inactive) | fold change [12, 23]: 1.03 | cell count [12, 24]: 8520 | cell count [12, 25]: 9380 | remaining NAD [14]: 10 nM (inactive) | luciferase signal [15]: 72 AU (inactive)

CNC(C)(C)Cc1ccccc1
score [16]: 1.71 | cytochrome c release ratio [17]: 1.14 | inhibition of aggregation [18]: 68.2% | parasite load remaining [1]: 104% (inactive) and 157% (inactive) and 55.8% (inactive) | viability [1]: 104% and 88.4% and 81% | nuclear beta-catenin stimulation ([2]; at 10 µM): -2.4% (inactive) | nuclear beta-catenin stimulation ([2]; stimulation, at 2 µM): 0.7% | insulin secretion stimulation [3]: 2.7% (inactive) | viability decrease [4]: -16.7% (inactive) | tube area decrease [5]: -0.3% (inactive) | GLP1 secretion stimulation [6]: 1.1% (inactive) | inhibition of viability [7]: 0.43% (inactive) | viability decrease (inhibition) [8]: 15.4% (inactive) | viability decrease (inhibition) [9]: -5.3% (inactive) | inhibition [10]: -16.6% (inactive) | red/green cell ratio (normalised) [11]: 1.08 (inactive) | normalised cell number [11, 21]: 0.92 | normalised cell number [11, 22]: 1 | activity remaining [19]: 99.6% (inactive) | fold change ([12]; stronger effect = lower value): 0.876 (inactive) and 0.893 (inactive) | fold change [12, 23]: 1.32 and 3.57 | cell count [12, 24]: 7450 and 10900 | cell count [12, 25]: 8510 and 12200 | z-score [13, 26]: -0.189 (inactive) | z-score [13, 27]: -0.596 | remaining NAD [14]: 10 nM (inactive) | luciferase signal [15]: 56 AU (inactive)

COc1ccc(Cc2nccc3cc(OC)c(OC)cc23)cc1OC
score [16]: 1.48 | cytochrome c release ratio [17]: 1.07 | inhibition of aggregation [18]: 46.4% | nuclear beta-catenin stimulation ([2]; at 10 µM): 1.4% (inactive) | nuclear beta-catenin stimulation ([2]; stimulation, at 2 µM): -0.3% | insulin secretion stimulation [3]: -2.5% (inactive) | viability decrease [4]: 54.7% (active) | tube area decrease [5]: 59.3% (active) | GLP1 secretion stimulation [6]: 2.3% (inactive) | inhibition of viability [7]: 39.8% (inactive) | viability decrease (inhibition) [8]: 112% (active) | viability decrease (inhibition) [9]: 14.5% (inactive) | inhibition [10]: -8.16% (inactive) | red/green cell ratio (normalised) [11]: 0.84 (inactive) | normalised cell number [11, 21]: 1 | normalised cell number [11, 22]: 0.83 | activity remaining [19]: 114% (inactive) | fold change ([12]; stronger effect = lower value): 1.24 (inactive) and 0.81 (inactive) and 0.838 (inactive) | fold change [12, 23]: 0.505 and 1.57 and 3.09 | cell count [12, 24]: 7270 and 6810 and 7780 | cell count [12, 25]: 5860 and 8410 and 9280 | z-score [13, 26]: 0.889 (inactive) | z-score [13, 27]: 0.124 | remaining NAD [14]: 10 nM (inactive) | luciferase signal [15]: 24 AU (inactive) | z-score [20]: -1.28 (inactive)

O=[N+]([O-])O[C@H]1CO[C@H]2[C@@H]1OC[C@H]2O[N+](=O)[O-]
score [16]: 1.7 | cytochrome c release ratio [17]: 0.66 | inhibition of aggregation [18]: 83.1% | parasite load remaining [1]: 88.7% (inactive) and 89.6% (inactive) and 73.9% (inactive) | viability [1]: 101% and 72.5% and 103% | nuclear beta-catenin stimulation ([2]; at 10 µM): 1.4% (inactive) | nuclear beta-catenin stimulation ([2]; stimulation, at 2 µM): 0.8% | insulin secretion stimulation [3]: 0.2% (inactive) | viability decrease [4]: -35.2% (inactive) | tube area decrease [5]: 2.7% (inactive) | GLP1 secretion stimulation [6]: -0.1% (inactive) | inhibition of viability [7]: -4.45% (inactive) | viability decrease (inhibition) [8]: 10.7% (inactive) | viability decrease (inhibition) [9]: -9.7% (inactive) | inhibition [10]: -5.58% (inactive) | red/green cell ratio (normalised) [11]: 1.14 (inactive) | normalised cell number [11, 21]: 1.17 | normalised cell number [11, 22]: 1.33 | activity remaining [19]: 86.8% (inactive) | fold change ([12]; stronger effect = lower value): 0.842 (inactive) and 0.816 (inactive) | fold change [12, 23]: 1.05 and 0.822 | cell count [12, 24]: 8050 and 10900 | cell count [12, 25]: 9560 and 13300 | z-score [13, 26]: -0.72 (inactive) | z-score [13, 27]: -0.455 | remaining NAD [14]: 10 nM (inactive) | luciferase signal [15]: 164 AU (inactive)

c1ccc2c(c1)sc1ccccc12
score [16]: -0.17 | cytochrome c release ratio [17]: 0.98 | inhibition of aggregation [18]: 65.4% | parasite load remaining [1]: 94.3% (inactive) and 69.4% (inactive) | viability [1]: 70.5% and 91.8% | nuclear beta-catenin stimulation ([2]; at 10 µM): 0.1% (inactive) | nuclear beta-catenin stimulation ([2]; stimulation, at 2 µM): 0.9% | insulin secretion stimulation [3]: -1.4% (inactive) | viability decrease [4]: -3.95% (inactive) | tube area decrease [5]: -9.2% (inactive) | GLP1 secretion stimulation [6]: -2.6% (inactive) | inhibition of viability [7]: -22.5% (inactive) | viability decrease (inhibition) [8]: -1.8% (inactive) | viability decrease (inhibition) [9]: 3% (inactive) | inhibition [10]: 9.3% (inactive) | red/green cell ratio (normalised) [11]: 1.2 (inactive) | normalised cell number [11, 21]: 1.12 | normalised cell number [11, 22]: 1.35 | activity remaining [19]: 113% (inactive) | fold change ([12]; stronger effect = lower value): 0.934 (inactive) and 0.791 (inactive) | fold change [12, 23]: 0.629 and 1.03 | cell count [12, 24]: 8380 and 10000 | cell count [12, 25]: 8970 and 12600 | z-score [13, 26]: -0.144 (inactive) | z-score [13, 27]: -0.145 | remaining NAD [14]: 10 nM (inactive) | luciferase signal [15]: 32 AU (inactive)

CCCCCCCCCCCCCCCC[N+](C)(C)C
score [16]: 0.03 | cytochrome c release ratio [17]: 2.11 | inhibition of aggregation [18]: 65.1% | parasite load remaining [1]: 86.4% (inactive) and 31.9% (inactive) | viability [1]: 75.1% and 81.2% | nuclear beta-catenin stimulation ([2]; at 10 µM): 19.2% (inactive) | nuclear beta-catenin stimulation ([2]; stimulation, at 2 µM): 9.4% | insulin secretion stimulation [3]: -0.3% (inactive) | viability decrease [4]: 100% (active) | tube area decrease [5]: 109% (active) | GLP1 secretion stimulation [6]: 40.8% (active) | inhibition of viability [7]: 102% (active) | viability decrease (inhibition) [8]: 123% (active) | viability decrease (inhibition) [9]: 104% (active) | inhibition [10]: -5.61% (inactive) | red/green cell ratio (normalised) [11]: 0.49 (inactive) | normalised cell number [11, 21]: 0.64 | normalised cell number [11, 22]: 0.31 | activity remaining [19]: 108% (inactive) | fold change ([12]; stronger effect = lower value): 0.616 (active) and 0.9 (inactive) | fold change [12, 23]: 3.21 and 2.28 | cell count [12, 24]: 4400 and 4060 | cell count [12, 25]: 7150 and 4510 | z-score [13, 26]: -0.416 (inactive) | z-score [13, 27]: -0.288 | remaining NAD [14]: 10 nM (inactive) | luciferase signal [15]: 96 AU (inactive)
